Compound activity from PubChem BioAssay.
MBD2 inh – inhibitors of human MBD2 binding to methylated oligonucleotide; TR-FRET; inhibition, % at 4.4 µM; actives 0.31% (n = 370,000); in the data active means inhibition above about 13%
UHRF1 binding – blocks human UHRF1 binding to methylated DNA; actives 0.75% (n = 370,000); UHRF1 binding to methylated oligo, TR-FRET; Q96T88; inhibition, % at 4.4 µM; in the data active means inhibition above about 21%;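 further: UHRF1 SRA domain binding a hemimethylated CpG hairpin DNA probe; 0% = median of test compound wells and 100% = reference inhibitor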
LEDGF integ inh – blocks HIV-1 LEDGF/p75-dependent DNA integration. TR-FRET IN-LEDGF/p75 DNA integration, Eu/Cy5. inhibition, % at 3.7 µM. actives 0.64% (n = 370,000). AID 743269;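 active means inhibition above the screen-wide mean plus 3 SD, cut at about 13% in these data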;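 further: signal is the Cy5 over europium emission ratio at 671 and 618 nm; 0% = plate median of compound wells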
PLC-gamma1 inh – blocks human PLC-gamma1 enzyme activity; actives 0.84% (n = 370,000); AID 720700; purified PLC-gamma1, fluorogenic substrate, fluorescence; inhibition, % at 12.2 µM; P19174; in the data active means inhibition above about 9.5%
Target sequence (P19174 whole entry, looked up): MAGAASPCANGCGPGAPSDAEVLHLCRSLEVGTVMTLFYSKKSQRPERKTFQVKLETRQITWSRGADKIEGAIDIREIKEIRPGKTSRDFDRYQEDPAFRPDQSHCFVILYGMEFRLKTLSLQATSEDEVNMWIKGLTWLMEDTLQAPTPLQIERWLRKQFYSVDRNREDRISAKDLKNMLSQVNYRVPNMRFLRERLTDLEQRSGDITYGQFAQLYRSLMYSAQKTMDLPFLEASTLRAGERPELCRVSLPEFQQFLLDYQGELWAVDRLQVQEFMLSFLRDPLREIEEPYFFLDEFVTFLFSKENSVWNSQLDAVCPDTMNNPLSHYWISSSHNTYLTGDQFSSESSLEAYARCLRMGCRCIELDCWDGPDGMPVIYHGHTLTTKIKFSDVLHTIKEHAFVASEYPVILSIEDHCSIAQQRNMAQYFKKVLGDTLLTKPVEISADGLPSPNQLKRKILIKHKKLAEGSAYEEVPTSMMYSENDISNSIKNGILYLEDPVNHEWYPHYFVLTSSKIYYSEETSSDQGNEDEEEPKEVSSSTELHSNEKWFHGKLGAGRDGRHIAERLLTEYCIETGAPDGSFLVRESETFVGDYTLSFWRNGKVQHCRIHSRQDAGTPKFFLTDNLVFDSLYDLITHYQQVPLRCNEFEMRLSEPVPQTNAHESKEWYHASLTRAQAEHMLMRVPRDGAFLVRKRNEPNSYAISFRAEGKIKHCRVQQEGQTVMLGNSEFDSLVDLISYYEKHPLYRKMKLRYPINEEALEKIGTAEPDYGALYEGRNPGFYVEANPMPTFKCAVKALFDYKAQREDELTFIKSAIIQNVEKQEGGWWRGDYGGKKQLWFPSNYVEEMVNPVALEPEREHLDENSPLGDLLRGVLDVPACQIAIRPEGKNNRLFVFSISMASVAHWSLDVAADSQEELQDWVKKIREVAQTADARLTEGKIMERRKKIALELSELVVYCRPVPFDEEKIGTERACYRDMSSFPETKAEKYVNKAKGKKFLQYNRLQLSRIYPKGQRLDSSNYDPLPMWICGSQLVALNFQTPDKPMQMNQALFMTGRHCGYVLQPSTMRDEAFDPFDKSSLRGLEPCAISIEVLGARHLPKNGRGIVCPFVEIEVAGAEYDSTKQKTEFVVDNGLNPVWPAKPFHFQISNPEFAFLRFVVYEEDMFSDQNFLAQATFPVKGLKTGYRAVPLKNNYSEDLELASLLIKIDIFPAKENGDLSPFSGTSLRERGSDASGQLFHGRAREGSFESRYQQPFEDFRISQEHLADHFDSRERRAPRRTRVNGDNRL
PLCb3 inh – PLC-beta3 (human) inhibition, primary screen | Q01970 | Purified PLC-beta3, fluorogenic substrate, fluorescence | inhibition, % at 12.2 µM | actives 0.18% (n = 370,000);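 further: 0% = median of compound wells on plate and 100% = full blocker control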
PLCg1 ctr – PLC-gamma1 inhibition, counter-screen for PLC-beta3 hits; shares compounds with PLC-gamma1 inh; purified PLC-gamma1, fluorogenic substrate, fluorescence; inhibition, % at 12.3 µM; actives 3.1% (n = 3,300); AID 743258; in the data active means inhibition above about 9.5%
PLCbeta3 conf – human PLC-beta3 inhibition, confirmation | shares compounds with PLC-gamma1 inh | purified PLC-beta3, fluorogenic substrate fluorescence | inhibition, % at 12.3 µM | actives 1% (n = 3,300)
Numbers without * were called inactive; i = inactive; · = no result given; ! = not active in a repeat. Rows were chosen to be rich in hits. Some 2.4% of all compounds tested hit in one or more screens of this group. Unless noted, no stated cut-off is given here; in the data, active means inhibition above about 11%; inactive means the rest.

SMILES	MBD2 inh	UHRF1 binding	LEDGF integ inh	PLC-gamma1 inh	PLCb3 inh	PLCg1 ctr	PLCbeta3 conf
COc1ccc(C(=O)N2CCC(O)(c3ccc(F)cc3)CC2)cc1OC	0	4	3	10*	4	-5	-3
Cc1ccc(-c2nc3ccc(Br)cn3c2Cc2ccccc2)cc1	4	19	-1	-14	-19	·	·
COc1cc(CN2CCc3ccccc3C2)cc([N+](=O)[O-])c1O	-4	0	1	4	-2	·	·
COCC(C)n1c(-c2ccc3c(c2)NC(=O)CO3)csc1=Nc1ccc(OC(F)F)cc1 (stereo not drawn)	-4	0	0	12*!	4	4	3
CC1(C(=O)NS(=O)(=O)c2ccc(F)cc2F)CCN1C(=O)c1cccc(F)c1 (stereo not drawn)	-5	1	1	12*	9	-7	0
O=S1(=O)c2ccc(Br)cc2OC[C@H](Cc2ccccc2)N1Cc1cn(Cc2ccc(C(F)(F)F)cc2)nn1	0	-1	1	2	2	·	·
S=C(Nc1ccc(Br)cc1)OCCN1CCCC12CCC(c1ccccc1)CC2 (stereo not drawn)	-11	-1	-2	0	1	·	·
COc1ccc(N(C(=O)COc2ccccc2)C2C=CS(=O)(=O)C2)c(OC)c1 (stereo not drawn)	-4	4	8	14*	5	-5	-2
O=C(NC(=S)NCC1CCCO1)c1cccc([N+](=O)[O-])c1 (stereo not drawn)	-6	0	-5	9.6*	12*	-1	2
Cc1ccc(-n2cc(CN3CCC(O)(c4ccccn4)CC3)c(-c3ccc(F)cc3)n2)cc1	6	4	-3	9.8*	0	-3	1
CCN(CC)C(=O)CC[C@H]1CC[C@]2(CCCN(C(=O)c3ccc4ccccc4n3)C2)O1	-2	1	3	-1	3	·	·
Cc1ccc(NC(=O)c2cccc3c2-c2ccccc2C3=O)c(C)c1	0	-3	-4	1	-1	·	·
CCC(C(=O)NCCCN1CCN(C)CC1)n1nc(C)c2sc3ccccc3c2c1=O (stereo not drawn)	5	0	-4	9.6*	-13	-3	-4
CCCCN(CCCC)C(=S)N/N=C/c1c(C)[nH]n(-c2ccccc2)c1=O	-1	-13	3	9.9*	5	-9	-21
O=C1CCC2(CCC(c3ccccc3)CC2)N1CCCO (stereo not drawn)	1	1	0	2	0	·	·
Oc1c(C=Nc2cccc3cccnc23)sc2ccccc12	-15	-13	0	-152	-147	·	·
COc1ccc(CNC(=O)CCn2c(C)csc2=O)cc1	-1	3	8	11*	-1	1	-4
CCOP(=O)(OCC)C(Nc1cccc(C(F)(F)F)c1)c1ccc(Br)cc1 (stereo not drawn)	-2	1	1	8	12*	-8	-9
CCC(C)(C(=O)NC1CCCC1)N(Cc1cccs1)C(=O)c1ccccn1 (stereo not drawn)	-10	3	8	10*	-1	-7	-3
CC(=NOC(=O)c1ccc(Cl)cc1)c1nccs1	4	1	0	16*	7	-8	-5
COC(=O)C1=C(N)Oc2cc(C)n(Cc3cccnc3)c(=O)c2C1c1cccc(OC)c1OC (stereo not drawn)	-7	0	-4	9.7*	9	-6	-2
O=C(NCc1ccccc1)c1cc(C2CCCCN2C(=O)c2ccc3c(c2)CCO3)on1 (stereo not drawn)	5	7	-2	12*	-2	-3	-144
Cc1ccccc1NC(=O)N1CCCC(c2nc(-c3ccc(F)cc3)no2)C1 (stereo not drawn)	-8	1	-5	-1	1	·	·
Cc1cc(C(=O)O[C@H]2CCC[C@@]3(C(=O)N(Cc4ccccc4)c4ccccc43)[C@H]2NC(=O)CCc2ccccc2)no1	-6	1	-2	7	7	·	·
COC(=O)[C@]12C[C@H](CC(=O)NCCCCc3ccccc3)C(=O)N(Cc3ccccc3)C1=C[C@H](C(C)C)O[C@@H]2C1CC1	-2	2	6	10*	5	-3	-1
SMILES	MBD2 inh	UHRF1 binding	LEDGF integ inh	PLC-gamma1 inh	PLCb3 inh	PLCg1 ctr	PLCbeta3 conf
C#CCOCCOCCOCCNc1nc(N2CCN(C(=O)[C@H](CCCN=C(N)N)n3cc(C(N)[C@@H](C)CC)nn3)CC2)nc(N2CCN(C(=O)[C@H](CC(N)=O)n3cc([C@@H](N)C(C)C)nn3)CC2)n1 (stereo partly drawn)	1	13	0	4	14*	-1	-2
O=[N+]([O-])c1ncn(Cc2ccccc2Cl)n1	1	0	8	7	13*	6	2
C[C@H]1[C@@H](OC(=O)NCc2ccc(Cl)c(Cl)c2)CC[C@@]23CCCN2C(=O)CCC[C@@H]13	1	0	0	2	-2	·	·
CN(CC(=O)NCc1ccccc1)Cc1cccc(F)c1	1	4	4	11*	5	-6	-3
C/C(CC(=O)Nc1ccc(N(C)C)cc1)=N\NC(=O)c1ccc([N+](=O)[O-])cc1	-5	-2	-4	0	-7	·	·
O=C(NCCc1csc(-c2cccnc2)n1)c1ccc(Cl)cc1	4	1	5	13*	4	-1	3
O=C(N/N=C/c1ccc(OC(=O)c2ccccc2)cc1)c1cccc(O)c1	5	-3	-2	13*	18*	11*	15*
COC(=O)C1CN(Cc2ccc(OC)cc2)CCS(=O)(=O)N1Cc1cn(Cc2ccc(C)cc2)nn1 (stereo not drawn)	1	7	-2	0	-1	·	·
COc1ccc(-c2nc3cc(C)c(Br)c(C)n3c2Cc2ccsc2)cc1OC	2	1	0	-18	-28	·	·
CCCNC(=O)C1(C)CCCN(C(=O)CN2C(=O)c3ccccc3C2=O)C1 (stereo not drawn)	7	4	1	10*	-6	-3	1
Cc1ccccc1-c1noc(CCC(=O)NCCc2ccccc2)n1	-5	2	9	10*	1	-4	-2
Fc1ccc(-c2nc3c4ccccc4ccn3c2Cc2cccc(F)c2)cc1	1	5	-3	-17	i	·	·
Cc1cccc(OCC(=O)OCC(=O)N(CC(C)C)c2c(N)n(Cc3ccccc3)c(=O)[nH]c2=O)c1C	-2	-4	7	14*	10	-5	-1
O=C(CSc1nc2scc(-c3ccco3)c2c(=O)n1-c1ccccc1)N1CCOCC1	3	-3	2	-5	-8	·	·
CCN(CC)S(=O)(=O)c1cc([N+](=O)[O-])ccc1NNC(=O)Nc1ccccc1OC	0	4	4	10*	6	2	5
O=C(/C=C/c1ccc(-c2ccccc2)cc1)NC1=NCCS1	-1	-3	0	0	0	·	·
CN(CCCOC(=O)c1occ2ccccc12)C1CN(Cc2cn(Cc3ccccc3Cl)nn2)S(=O)(=O)C1 (stereo not drawn)	9	2	0	0	0	·	·
Clc1ccc([C@H]2OC[C@@]3(CNCCc4c[nH]c5ccccc45)CS[C@H](c4ccc(Cl)cc4)N23)cc1	-6	-1	8	-1	2	·	·
